Experimental data: PubChem BioAssay (EPA / NIEHS)
The source made the active and inactive calls. How the source made its calls: active means hit-call score of the fitted dose curve at least 0.9, where 1 is the maximum; inactive means score below 0.9.

Each molecule was assayed on Cyclin D1 (CCND1), CCND1 (gene 595) (assay: LTEA_HepaRG_CCND1: Life Technologies and Expression Analysis (LTEA) Assay for Cyclin D1 (CCND1) using HepaRG (AID 2283451;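 on AC50: TaqMan qRT-PCR transcript level normalised to ACTB GAPDH and POLR2A housekeeping genes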)). Details: mRNA level, 48 h; actives raise or lower the signal.
Description: LTEA_HepaRG is a cell based, multiplexed-readout assay that uses HepaRG, a human liver cell line, with measurements taken at 48 hours after chemical dosing on a 96-well plate.LTEA_HepaRG_CCND1 is one of 102 assay component(s) measured in the LTEA HepaRG cell culture assay. It is a marker of Cell proliferation, survival, death.Data from the assay component LTEA_HepaRG_CCND1 was analyzed into 1 endpoint. This assay endpoint, LTEA_HepaRG_CCND1, was analyzed with bidirectional fitting relative to DMSO as the negative control and baseline of activity. Using a type of inducible reporter, measures of mRNA induction for gain or loss-of-signal activity can be used to understand regulation of transcription factor activity. To generalize the intended target to other relatable targets, this assay endpoint is annotated to the cell cycle intended target family, where the subfamily is Cell proliferation, survival, death.
A total of 1060 chemcials from the ToxCast library were tested in eight-point concentration-response experiments. Cell culture and cytotoxicity assays were conducted at Thermo Fisher Scientific's Custom Services facility (Madison, WI). A single lot of human HepaRG cells (Thermo Fisher Scientific, Frederick, MD) was used for the cell culture experiments. 96-well format collagen type I coated plates of human HepaRG cells were prepared using established methods. Briefly, cryopreserved HepaRG cells were thawed, plated at a density of approximately 100,000 cells/well in HepaRG Thaw, Plate, and General Purpose media (HPRG770, Thermo Fisher Scientific), and incubated for 48 hours. 0.5% DMSO was selected as vehicle control to balance the requisite need of DMSO in HepaRG cultures to maintain differentiation (for example, baseline metabolism, proportions of hepatocytes vs. cholangiocytes), while enabling further hepatic receptor pathway activation (for example, PXR and CAR) in response to chemical exposure. 48 hours after plating, the culture medium was replaced with HepaRG Serum-Free Incudtion Media. Cells were exposed to each test chemical in duplicate and maintained in CO2 incubators for another 48 hours. Chemical plates were thawed to room temperature and 200x concentrations of treatment groups were prepared. 8-point conentration-reponse curves were made with the highest exposure at 100 uM, followed by half-log dilutions, all in 0.5% DMSO. Each test plate contained variouse controls, induction positive controls (1mM phenobarbital), cytotoxicity positive controls ([…] aflatoxin B1), vehicle controls (0.5% DMSO), and total lysis controls (0.5% DMSO). Cell morphology images were taken using an Essen IncuCyte FLR automated microscope, with six 96-well plates imaged in about 24 minutes. Images were captured and exported and JPEG files. Spent culture media was transfered to black-well plates for the LDH assay, and remaining media was sorted at -80 C for later use. Cells were treated with RLT buffer and frozen until shipped for gene expression analysis. Total RNA was isolated from the cell suspension in 75 uL of Buffer RLT (Qiagen, Germantown, MD 20874) by Quintiles/Expression Analysis (Durham, NC) using a custom isolation procedure. Total RNA from each plate well was transferred to a preamplification plate. Fluidigm's 96.96 Dynamic ArrayTM (Fluidigm, Amsterdam, the Netherlands) technology was used for gene expression analyses by quantitative reverse transcription polymerase chain reaction (qRT-PCR, performed by Quintiles/Expression Analysis, Durham, NC)89. Standard TaqManTM Assays (Applied Biosystems/ThermoFisher Scientific, Foster City, CA) were used to assess the expression of 93 genes selected based on their selectivity and sensitivity to important hepatic receptors known to be modulated by environmental chemicals; importance in human hepatocyte functionality; and hepatotoxicity. […]

| Compound | AC50 | outcome |
| --- | --- | --- |
| O=C(Nc1ccccc1)c1ccccc1I | 22 µM (active) |  |
| Clc1ccc(C(c2ccc(Cl)cc2)C(Cl)(Cl)Cl)cc1 |  | inactive |
| Clc1ccc(C(c2ccc(Cl)cc2)C(Cl)Cl)cc1 |  | inactive |
| [O-][Cl+]O |  | inactive |
| O=C(O)C1C2CCC(O2)C1C(=O)O (stereo not given) | 32.3 µM (active) |  |
| OCCOCCO |  | inactive |
| Clc1ccc(Cl)c(Cl)c1 |  | inactive |
| CCCCCOC(=O)c1ccccc1C(=O)OCCCCC |  | inactive |
| C=CCc1ccc2c(c1)OCO2 |  | inactive |
| Nc1cc(Cl)cc(C(=O)O)c1Cl |  | inactive |
| CCNS(=O)(=O)C(F)(F)C(F)(F)C(F)(F)C(F)(F)C(F)(F)C(F)(F)C(F)(F)C(F)(F)F |  | inactive |
| O=[N+]([O-])c1ccc(Oc2ccc(Cl)cc2Cl)cc1 |  | inactive |
| O=C(N[C@H](c1ccccc1)[C@@H]1CN2CCC1CC2)c1c(Cl)ccc(C(F)(F)F)c1Cl | 74.2 µM (active) |  |
| ClC1=C(Cl)C2(Cl)C3C(Cl)C=CC3C1(Cl)C2(Cl)Cl (stereo not given) | 18.4 µM (active) |  |
| O=C(Oc1ccc(Br)cc1)N1CCN2CCC1CC2 |  | inactive |
| CCCCC(CC)COC(=O)c1ccc(C(=O)OCC(CC)CCCC)c(C(=O)OCC(CC)CCCC)c1 (stereo not given) |  | inactive |
| CO[C@@H]1[C@H](OC(=O)NC(=O)CCl)CC[C@]2(CO2)[C@H]1[C@@]1(C)O[C@@H]1CC=C(C)C |  | inactive |
| N#CC(Br)(Br)C(N)=O |  | inactive |
| CCOc1cccc(C2(N3CCN(c4ccccc4)CC3)CCC(C)CC2)c1 (stereo not given) |  | inactive |
| c1ccc(N=Nc2ccccc2)cc1 |  | inactive |

| Compound | AC50 | outcome |
| --- | --- | --- |
| COC(=O)Nc1nc2ccccc2[nH]1 |  | inactive |
| CCC12COCN1COC2 |  | inactive |
| CC(C)COC(=O)c1ccccc1C(=O)OCC(C)C |  | inactive |
| CC(C)(C)C(O)(CCc1ccc(Cl)cc1)Cn1cncn1 (stereo not given) |  | inactive |
| Brc1ccc(Oc2ccccc2)cc1 |  | inactive |
| Nc1ccc(N=Nc2ccccc2)cc1 | 28.8 µM (active) |  |
| O=[N+]([O-])C(Br)(CO)CO |  | inactive |
| Cc1cc(N=Nc2ccccc2C)ccc1N | 39.2 µM (active) |  |
| CC(C)(OOC(C)(C)c1ccccc1)c1ccccc1 |  | inactive |
| O=C1CCCO1 |  | inactive |
| CC(C)N(Cc1ccccc1)C(=O)C(C)(C)C |  | inactive |
| CCN(CC)CCO |  | inactive |
| COc1cc(C=O)cc2c1[C@H](COC(N)=O)[C@]1(OC(C)=O)ON2C[C@H]2[C@@H]1N2C(C)=O | 50 µM (active) |  |
| Nc1ccc(Cl)cc1N |  | inactive |
| c1ccc(NNc2ccccc2)cc1 |  | inactive |
| CCCCOC(=O)c1ccccc1C(=O)OCc1ccccc1 |  | inactive |
| CC(C)(C)OOC(=O)c1ccccc1 |  | inactive |
| c1ccc(C2CO2)cc1 (stereo not given) |  | inactive |
| COC(=O)c1ccccc1N |  | inactive |
| CCCCCCCCCCCCCN1CC(C)OC(C)C1 (stereo not given) |  | inactive |
